Source: PMC5540273 (PLoS ONE, 2017)

system: GRK1; settings: concentration: 1 μM,replicates: in singlicate; n = 1
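Note: KINOMEscan kinase panel screen.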

| SMILES | %Inh [%] |
| --- | --- |
| C=CC(=O)Nc1cc2c(Nc3ccc(F)c(Cl)c3)ncnc2cc1OCCCN1CCOCC1 [GW781483] | 0 |
| CC(C)Nc1cc(-c2ccc3c(N)n[nH]c3c2)nc(N)n1 [GSK2221681] | 0 |
| COc1ccc(C[C@@H](CN)NC(=O)c2cc(Br)c(-c3ccnc4[nH]ccc34)s2)cc1.Cl.Cl [GSK1389063] | 99.8 |
| Cc1occc1-c1nc(N)c(OC[C@@H](N)Cc2c[nH]c3ccccc23)cc1-c1cc2c(C)n[nH]c2cn1 [GSK1660450] | 74 |
| Cc1ccc2c(-c3ccncc3)c(-c3ccc(F)cc3)nn2c1.Cl [GW461484] | 0 |
| O=C(NCCCN1CCOC1=O)c1cnc(NCc2cc(Cl)ccc2Cl)nc1NC1CCCC1 | 22 |
| Cc1n[nH]c2ccc(-c3cc(OC[C@@H](N)Cc4ccccc4)cnc3-c3ccoc3)cc12.O=C(O)C(F)(F)F.O=C(O)C(F)(F)F [GSK507358] | 0 |
| Cc1cc2cn[nH]c2cc1-c1cccc2c(N)c(C(N)=O)nnc12 | 23 |
| NC(=O)c1cc(-c2ccccc2)cc2c(C3CCNCC3)c[nH]c12 [GSK301362] | 0 |
| Cc1ccc(-n2nc(C(C)(C)C)cc2NC(=O)Nc2ccc(OCCN3CCOCC3)c3ccccc23)cc1 [GW839464] | 0 |
| CC(C)N1C(=O)Cc2cc(Nc3ncc(C(F)(F)F)c(NCc4cccc(S(C)(=O)=O)c4)n3)ccc21 | 25 |
| O=C(NCCNc1ccnc(NCc2ccc(F)cc2)n1)c1cc2ccccc2s1 [GSK1379944] | 0 |
| CNC(=O)c1ccccc1Sc1ccc2c(/C=C/c3ccccn3)n[nH]c2c1 | 25 |
| Nc1nc(Nc2ccccc2)cc(-c2ccc3c(N)n[nH]c3c2)n1 [GSK2225749] | 0 |
| CCN(CC)CCCCNc1ncc2cc(-c3c(Cl)cccc3Cl)c(NC(=O)NC(C)(C)C)nc2n1 | 12 |
| Cc1cc(C(=O)Nc2ccc(Oc3ccc4nc(NC(=O)C5CC5)cn4n3)cc2)nn1-c1ccccc1 | 0 |
| CN(C)CC(O)COc1ccc(Nc2nccc(-c3cnn4nc(N5CCOCC5)ccc34)n2)cc1 (stereo not drawn) [GW767488] | 23 |
| Cl.Cl.Nc1nc(-c2ccc3c(N)n[nH]c3c2)cc(N2CCCC(NC(=O)c3ccccc3)C2)n1 (stereo not drawn) [GSK2286775] | 0 |
| CN(C)CCOc1ccc(-c2cc(-c3c[nH]nc3-c3ccccn3)ccn2)cc1 [GW835314] | 17 |
| C[C@@H]1CCN(C(=O)CC#N)C[C@@H]1N(C)c1ncnc2[nH]ccc12 | 15 |
| Cl.Cl.NC[C@H](CC1CCCCC1)NC(=O)c1cc(Br)c(-c2ccnc3[nH]ccc23)s1 [GSK1581427] | 90.2 |
| Cl.Cl.NC[C@H](Cc1ccc(C(F)(F)F)cc1)NC(=O)c1cc(Br)c(-c2ccnc3[nH]ccc23)s1 [GSK1487252] | 93.7 |
| Cl.Oc1cc(-c2nc(-c3ccccc3)[nH]c2-c2ccncc2)ccc1Cl [SB-386023] | 2 |
| C[C@H]1Oc2cc(cnc2N)-c2c(nn(C)c2C#N)CN(C)C(=O)c2ccc(F)cc21 | 95.8 |
| C[C@@H](Oc1cc(-c2cnn(C3CCNCC3)c2)cnc1N)c1c(Cl)ccc(F)c1Cl | 15 |
| CCn1c(-c2nonc2N)nc2c(C#CC(C)(C)O)nc(OCCN)cc21.Cl.Cl [GSK902056] | 19 |
| CCN(CC)CCOc1ccc(Nc2ncc3cc(-c4c(Cl)cccc4Cl)c(=O)n(C)c3n2)cc1 [SB-601273] | 6 |

system: T1, GRK2; settings: concentration: 1 μM,replicates: in singlicate; n = 1
T1 construct: gene ADRBK1

| SMILES | %Inh [%] |
| --- | --- |
| C=CC(=O)Nc1cc2c(Nc3ccc(F)c(Cl)c3)ncnc2cc1OCCCN1CCOCC1 [GW781483] | 19 |
| CC(C)Nc1cc(-c2ccc3c(N)n[nH]c3c2)nc(N)n1 [GSK2221681] | 0 |
| COc1ccc(C[C@@H](CN)NC(=O)c2cc(Br)c(-c3ccnc4[nH]ccc34)s2)cc1.Cl.Cl [GSK1389063] | 67 |
| Cc1occc1-c1nc(N)c(OC[C@@H](N)Cc2c[nH]c3ccccc23)cc1-c1cc2c(C)n[nH]c2cn1 [GSK1660450] | 0 |
| Cc1ccc2c(-c3ccncc3)c(-c3ccc(F)cc3)nn2c1.Cl [GW461484] | 0 |
| O=C(NCCCN1CCOC1=O)c1cnc(NCc2cc(Cl)ccc2Cl)nc1NC1CCCC1 | 0 |
| Cc1n[nH]c2ccc(-c3cc(OC[C@@H](N)Cc4ccccc4)cnc3-c3ccoc3)cc12.O=C(O)C(F)(F)F.O=C(O)C(F)(F)F [GSK507358] | 0 |
| Cc1cc2cn[nH]c2cc1-c1cccc2c(N)c(C(N)=O)nnc12 | 1 |
| NC(=O)c1cc(-c2ccccc2)cc2c(C3CCNCC3)c[nH]c12 [GSK301362] | 0 |
| Cc1ccc(-n2nc(C(C)(C)C)cc2NC(=O)Nc2ccc(OCCN3CCOCC3)c3ccccc23)cc1 [GW839464] | 5 |
| CC(C)N1C(=O)Cc2cc(Nc3ncc(C(F)(F)F)c(NCc4cccc(S(C)(=O)=O)c4)n3)ccc21 | 0 |
| O=C(NCCNc1ccnc(NCc2ccc(F)cc2)n1)c1cc2ccccc2s1 [GSK1379944] | 0 |
| CNC(=O)c1ccccc1Sc1ccc2c(/C=C/c3ccccn3)n[nH]c2c1 | 22 |
| Nc1nc(Nc2ccccc2)cc(-c2ccc3c(N)n[nH]c3c2)n1 [GSK2225749] | 74 |
| CCN(CC)CCCCNc1ncc2cc(-c3c(Cl)cccc3Cl)c(NC(=O)NC(C)(C)C)nc2n1 | 22 |
| Cc1cc(C(=O)Nc2ccc(Oc3ccc4nc(NC(=O)C5CC5)cn4n3)cc2)nn1-c1ccccc1 | 0 |
| CN(C)CC(O)COc1ccc(Nc2nccc(-c3cnn4nc(N5CCOCC5)ccc34)n2)cc1 (stereo not drawn) [GW767488] | 0 |
| Cl.Cl.Nc1nc(-c2ccc3c(N)n[nH]c3c2)cc(N2CCCC(NC(=O)c3ccccc3)C2)n1 (stereo not drawn) [GSK2286775] | 0 |
| CN(C)CCOc1ccc(-c2cc(-c3c[nH]nc3-c3ccccn3)ccn2)cc1 [GW835314] | 0 |
| C[C@@H]1CCN(C(=O)CC#N)C[C@@H]1N(C)c1ncnc2[nH]ccc12 | 0 |
| Cl.Cl.NC[C@H](CC1CCCCC1)NC(=O)c1cc(Br)c(-c2ccnc3[nH]ccc23)s1 [GSK1581427] | 0 |
| Cl.Cl.NC[C@H](Cc1ccc(C(F)(F)F)cc1)NC(=O)c1cc(Br)c(-c2ccnc3[nH]ccc23)s1 [GSK1487252] | 35 |
| Cl.Oc1cc(-c2nc(-c3ccccc3)[nH]c2-c2ccncc2)ccc1Cl [SB-386023] | 0 |
| C[C@H]1Oc2cc(cnc2N)-c2c(nn(C)c2C#N)CN(C)C(=O)c2ccc(F)cc21 | 2 |
| C[C@@H](Oc1cc(-c2cnn(C3CCNCC3)c2)cnc1N)c1c(Cl)ccc(F)c1Cl | 16 |
| CCn1c(-c2nonc2N)nc2c(C#CC(C)(C)O)nc(OCCN)cc21.Cl.Cl [GSK902056] | 0 |
| CCN(CC)CCOc1ccc(Nc2ncc3cc(-c4c(Cl)cccc4Cl)c(=O)n(C)c3n2)cc1 [SB-601273] | 29 |
